The nature of assay [1]: EMT-state selective cytotoxicity in co-culture – imaging, PC-3E GFP, TEM4-18 mCherry, primary screen (AID 1345086).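 As to all read-outs here: cells exposed to compound for 72 h before imaging.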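 As to red/green cell ratio (normalised): normalised mesenchymal count divided by normalised epithelial count so high means epithelial killing.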 Particulars: PC-3E GFP / TEM4-18 mCherry co-culture, imaging cell counts, at 1 µM; for red/green cell ratio (normalised): actives lie on both sides, counts scaled to control wells, 1 = unselective.
Assay [2] concerns the target Mitogen-activated protein kinase 7 (Homo sapiens) (UniProt Q13164). As to the kind of experiment: Gal4-ERK5 driven luciferase induction – cell-based, HTS, primary screen (AID 1508626;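 active = luciferase signal above three times the same-plate solvent-only control wells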;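 also: luciferase driven by Gal4-ERK5 fusion binding five Gal4 sites before minimal TATA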). Particulars: HeLa Gal4-ERK5 transactivation, 18 h, at 5 µM, stronger effect = higher value.
Assay [3] can be described thus: blockers of polyQ-driven CASP3 activation – cell-based (AID 1583). Particulars: polyglutamine-induced caspase-3 activation, cell assay; stronger effect = higher value;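 tested at 10 µM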.
The nature of assay [4]: yeast 75Q aggregation reduction – 75Q-TubU reporter (AID 1593). Particulars: Yeast 75Q polyglutamine aggregation reporter.
Assay [5] in a line: glutamate excitotoxicity neuroprotectants – cell-based, TUNEL DNA degradation staining, MNGlu (AID 1594; call rule not given here). Particulars: motor neurons, glutamate-induced death, at 1 µM, stronger effect = higher value.
Assay [6] in a line: restoration of touch response, mutant HTT neurons – whole organism, C. elegans mechanosensory neurons, N-terminal huntingtin (AID 1599). Particulars: C. elegans polyQ-huntingtin mechanosensory neurons, stronger effect = higher value.
Assay [7] is described as follows: blockers of cytochrome c efflux from mitochondria – biochemical, purified mitochondria (AID 1603).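 Also: mouse liver mitochondria challenged with calcium chloride; signal normalized to the plate average as 100%.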 The conditions noted are these: stronger effect = lower value.
Assay [8] can be described thus: polyglutamine aggregate formation blockers (AID 1604). The conditions noted are these: polyglutamine-induced protein aggregation inhibition assay; stronger effect = higher value; tested at 2.5 µM.
Assay [9] is described as follows: glutamate transport activators, MN-1 cells, MN-1 cell line (AID 1612).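 Also: tested at 1 µM final; 0% = mean of DMSO vehicle wells on each plate; positive means more glutamate uptake than control and negative means less.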 The conditions noted are these: MN-1 motor neuron cells, stronger effect = higher value.
Assay [10] can be described thus: GFP-Q80 aggregate reduction, neuronal-like cells, cell-based, NGF-treated PC12, GFPQ80 (AID 1614).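 Also: lower means fewer inclusions and 0 means no inclusions at all.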 The conditions noted are these: PC12 NGF-treated GFP-polyQ80 inclusion reduction.
Assay [11] in a line: 75Q-TubH aggregate inhibition, S. cerevisiae, yeast (AID 1616). The conditions noted are these: S. cerevisiae 75Q-TubH polyglutamine aggregation suppression; stronger effect = higher value.
A short description of assay [12]: P. berghei load reduction in hepatocytes – cell-based, HepG2, luciferase luminescence, HepG2 viability, primary screen (AID 624349; in the data active = parasite load remaining mostly below about 12%, no sharp cut-off; inactive = mostly above about 10%;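 also: 100% = mean of DMSO negative control wells on the same plate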). Particulars: P. berghei liver stage in HepG2, luciferase luminescence, concentration not given here; parasite load remaining: stronger effect = lower value; viability: measured here: HepG2 viability without parasites.
The target of assay [13] is NAD(+) hydrolase SARM1 (Homo sapiens) (UniProt Q6SZW1). As to the kind of experiment: blocking NAD cleavage by SARM1 SAM-TIR – cell lysate, NAD-Glo luminescence (AID 1508614;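 active = compound whose remaining NAD level is above about 45 nM, limit read from the data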;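 also: higher remaining NAD means stronger inhibition of SARM1 NADase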). The conditions noted are these: SAM-TIR HEK293T lysate NADase, at 1 µM, stronger effect = higher value.
[14] abbreviates: measured here: epithelial PC-3E GFP cell survival.
The mark [15] stands for this setting: measured here: mesenchymal TEM4-18 mCherry cell survival.

Consider 15 compounds from PubChem BioAssay.

Results filed as inconclusive are left out. For some assays here: Results with a measured potency or affinity are listed apart. Activity calls are given as the source filed them.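 The calls were made as follows, unless noted: active = compounds killing one labelled cell type while sparing the other, by normalised counts and ratio limits, not self-fluorescent; inactive = the rest.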

Mitogen-activated protein kinase 7 (Homo sapiens), sequence (Q13164 whole entry, looked up, the tested form may be a part): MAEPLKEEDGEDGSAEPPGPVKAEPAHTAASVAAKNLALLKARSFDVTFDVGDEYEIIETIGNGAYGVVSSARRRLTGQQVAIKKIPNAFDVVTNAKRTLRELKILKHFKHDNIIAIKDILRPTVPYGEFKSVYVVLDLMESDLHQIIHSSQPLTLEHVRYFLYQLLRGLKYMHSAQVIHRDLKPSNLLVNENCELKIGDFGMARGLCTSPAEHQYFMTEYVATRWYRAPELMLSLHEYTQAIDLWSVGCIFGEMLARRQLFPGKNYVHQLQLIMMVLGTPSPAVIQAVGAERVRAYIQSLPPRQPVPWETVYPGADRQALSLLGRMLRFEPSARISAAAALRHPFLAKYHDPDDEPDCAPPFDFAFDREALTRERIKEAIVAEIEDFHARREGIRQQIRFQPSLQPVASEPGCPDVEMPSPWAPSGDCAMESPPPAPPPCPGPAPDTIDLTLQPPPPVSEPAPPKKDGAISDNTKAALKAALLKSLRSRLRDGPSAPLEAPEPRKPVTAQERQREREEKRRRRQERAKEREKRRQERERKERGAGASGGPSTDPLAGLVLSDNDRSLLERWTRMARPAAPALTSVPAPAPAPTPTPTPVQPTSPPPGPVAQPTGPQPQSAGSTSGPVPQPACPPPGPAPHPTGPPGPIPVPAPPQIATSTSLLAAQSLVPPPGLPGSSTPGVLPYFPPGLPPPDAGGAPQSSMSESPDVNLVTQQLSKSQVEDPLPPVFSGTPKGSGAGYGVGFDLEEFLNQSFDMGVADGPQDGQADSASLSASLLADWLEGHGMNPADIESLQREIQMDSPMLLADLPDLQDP
NAD(+) hydrolase SARM1 (Homo sapiens), sequence (Q6SZW1 whole entry, looked up): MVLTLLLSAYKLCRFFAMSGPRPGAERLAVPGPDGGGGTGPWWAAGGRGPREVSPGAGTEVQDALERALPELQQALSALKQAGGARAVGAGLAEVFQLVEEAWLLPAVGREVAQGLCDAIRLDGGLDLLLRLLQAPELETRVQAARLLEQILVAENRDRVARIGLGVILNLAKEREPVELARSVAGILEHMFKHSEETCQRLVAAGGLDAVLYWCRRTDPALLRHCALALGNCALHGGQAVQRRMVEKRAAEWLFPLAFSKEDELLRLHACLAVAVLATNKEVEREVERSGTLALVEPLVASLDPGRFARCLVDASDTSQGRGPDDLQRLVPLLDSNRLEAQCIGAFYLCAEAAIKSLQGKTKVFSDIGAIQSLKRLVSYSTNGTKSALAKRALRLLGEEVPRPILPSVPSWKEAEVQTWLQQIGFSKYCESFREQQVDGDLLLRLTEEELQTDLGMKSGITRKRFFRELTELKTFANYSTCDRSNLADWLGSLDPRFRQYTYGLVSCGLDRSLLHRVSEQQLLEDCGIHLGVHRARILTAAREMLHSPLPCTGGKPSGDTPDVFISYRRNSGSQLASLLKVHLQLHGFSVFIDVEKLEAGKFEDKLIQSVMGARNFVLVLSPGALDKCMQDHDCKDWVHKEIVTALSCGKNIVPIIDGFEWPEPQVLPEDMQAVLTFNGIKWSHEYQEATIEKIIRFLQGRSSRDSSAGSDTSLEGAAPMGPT

Take `O=C1C=CC(=O)c2c(O)c(Cl)c(Cl)c(O)c21`: the red/green cell ratio (normalised) in assay [1] is 1 (inactive). For the same compound, the normalised cell number in assay [1] (setting [14]) and in assay [1] (setting [15]) was 1.04 each time. For the same compound, the luciferase signal in [2] is 12 AU (inactive).
With `COc1ccc2c(c1)O[C@H]1c3ccc(OC)cc3OC[C@@H]21`, the red/green cell ratio (normalised) in assay [1] is 1.06 (inactive). Also, the normalised cell number in [1] (setting [14]) is 1; in assay [1] (setting [15]), 1.07. In addition, the luciferase signal in assay [2] is 68 AU (inactive).
On to `COc1ccc([C@H]2COc3c(ccc(O)c3OC)C2)c(OC)c1O`, for which, in assay [1], the red/green cell ratio (normalised) was 0.9 (inactive). Further, the normalised cell number was determined as 0.99 in assay [1] (setting [14]) and 0.9 in [1] (setting [15]). For the same compound, the luciferase signal in assay [2] was 60 AU (inactive).
As for `O=S(=O)(O)c1cc(N=C=S)ccc1/C=C/c1ccc(N=C=S)cc1S(=O)(=O)O`, the red/green cell ratio (normalised) in assay [1] is 0.86 (inactive). The normalised cell number was 1.29 in [1] (setting [14]) and 1.11 in [1] (setting [15]). The luciferase signal in assay [2] is 52 AU (inactive).
For the compound `Nc1ccc(C(=O)O)c(O)c1` (tested in a mixture with another compound), in assay [3], the inhibition was -9.55%. In assay [4], this compound came in with a score of 1.25. Moreover, in [5], the protection is 60% (active). The rescue above control in [6] is -2.24. Also, the cytochrome c release ratio in [7] was found to be 0.96. This compound showed an inhibition of aggregation in [8] of 69%. For the same compound, the glutamate uptake change in assay [9] is -12.2%. This compound showed an inclusion score in assay [10] of 2. In [11], this compound displayed an aggregation suppression score of 1.1. In assay [12], the parasite load remaining was 155% (inactive) and the viability is 85.3%. In addition, the red/green cell ratio (normalised) in assay [1] was 0.93 (inactive). This compound also displayed a normalised cell number in [1] (setting [14]) of 1.14. Further, the normalised cell number in assay [1] (setting [15]) worked out at 1.06. Besides, the remaining NAD in [13] is 10 nM (inactive).
With `O=C(O)c1cc(=O)c(O)c2c(O)c(O)c(O)cc2c1`, the red/green cell ratio (normalised) in assay [1] is 0.85 (inactive). Moreover, the figures for the normalised cell number in assay [1] (setting [14]) and in assay [1] (setting [15]) were 1.11 and 0.94, respectively. Besides, the luciferase signal in [2] was 100 AU (inactive).
For `COc1ccc(-c2cc(=O)c3c(OC)c(OC)c(OC)cc3o2)cc1OC` the same measures were 1.21 (inactive), 0.9, 1.08 and 36 AU (inactive).
`CC(=O)Oc1cc2c(c(C)c1OC(C)=O)CC=C1[C@@]2(C)CC[C@@]2(C)C3C[C@](C)(C(=O)O)CC[C@]3(C)CC[C@]12C` (stereo partly specified): in [1], the red/green cell ratio (normalised) was 0.58 (inactive). Further, the normalised cell number was 1.06 in [1] (setting [14]) and 0.62 in assay [1] (setting [15]). The luciferase signal in assay [2] was 48 AU (inactive).
`C/C1=C/CC(C)(C)/C=C/C/C(C)=C/CC1`: the red/green cell ratio (normalised) in [1] was 0.95 (inactive). Also, the normalised cell number in assay [1] (setting [14]) was found to be 1.06; in assay [1] (setting [15]), 1.01. In addition, in assay [2], the luciferase signal is 60 AU (inactive).
Consider `COc1ccc(-c2oc3cc(OC)c(OC)c(OC)c3c(=O)c2OC)cc1`, for which, in assay [1], the red/green cell ratio (normalised) was 1.04 (inactive). Further, the normalised cell number was 1.02 in [1] (setting [14]) and 1.05 in [1] (setting [15]). Moreover, the luciferase signal in assay [2] was 72 AU (inactive).
The corresponding values for `Cc1c(S(=O)(=O)O)oc2c1C(=O)C(=O)c1c-2ccc2c1CCCC2(C)C` are 0.95 (inactive), 1.24, 1.18 and 48 AU (inactive).
The corresponding values for `COc1ccc(-c2oc3cc(OC)c(OC)c(OC)c3c(=O)c2OC)cc1OC` are 1.2 (inactive), 0.9, 1.08 and 32 AU (inactive).
`OC[C@H]1O[C@@H](O[C@H]2[C@H](O)[C@@H](O)[C@@H](O)O[C@@H]2CO)[C@H](O)[C@@H](O)[C@@H]1O`: the red/green cell ratio (normalised) in [1] is 1.17 (inactive). In addition, the normalised cell number in assay [1] (setting [14]) is 0.89; in assay [1] (setting [15]), 1.04. For the same compound, the luciferase signal in assay [2] was 32 AU (inactive).
For `COC1=CC(=O)C(O)=C/C1=C\C=C\c1ccccc1`, the red/green cell ratio (normalised) in [1] is 1.11 (inactive). In addition, the normalised cell number worked out at 0.95 in assay [1] (setting [14]) and 1.06 in assay [1] (setting [15]). The luciferase signal in assay [2] was 12 AU (inactive).
In the case of `COc1ccc(-c2coc3c(O)c(O)c(OC)cc3c2=O)cc1`, the red/green cell ratio (normalised) in assay [1] is 0.97 (inactive). The normalised cell number in assay [1] (setting [14]) was 1.12; in assay [1] (setting [15]) it was 1.09. For the same compound, the luciferase signal in assay [2] was 88 AU (inactive).
